Measured values reported in the supplement of paper PMC12669032.
Unmarked numbers belong to inactive results.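 Rule for the calls: active = AUC reduced over 20% with Padj below 0.05 in at least 2 of 3 replicates; inactive = otherwise.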

What was measured:
Test in all cases: growth AUC relative to DMSO control (median of replicates) (fraction); higher = more growth (less inhibition), active = hit call of the paper
Conditions in all cases: 20 µM; 24 h
[1] = system: Coprococcus comes
Summary of the method: (§1)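 Each value is the median of three biological replicates, grown on separate days, of a gut bacterial monoculture incubated anaerobically at 37 °C in mGAM with 20 µM compound (1% DMSO). Cultures started at OD600 0.05 and were read at OD600 hourly for 24 h, with the minimum OD set to 0. Area under the growth curve was normalised to the plate median of solvent-only wells, or to row and column medians on the industrial chemical plate.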

[2] = system: Escherichia coli ED1a
Summary of the method: as §1

[3] = system: Escherichia coli IAI1
Summary of the method: as §1

[4] = system: Eubacterium rectale
Summary of the method: as §1

[5] = system: Fusobacterium nucleatum subsp. animalis
Summary of the method: as §1

[6] = system: Lactobacillus gasseri
Summary of the method: as §1

[7] = system: Lactobacillus paracasei
Summary of the method: as §1

[8] = system: Odoribacter splanchnicus
Summary of the method: as §1

[9] = system: Parabacteroides distasonis
Summary of the method: as §1

[10] = system: Parabacteroides merdae
Summary of the method: as §1

[11] = system: Roseburia intestinalis
Summary of the method: as §1

[12] = system: Streptococcus salivarius
Summary of the method: as §1

Compound	growth AUC [1]	growth AUC [2]	growth AUC [3]	growth AUC [4]	growth AUC [5]	growth AUC [6]	growth AUC [7]	growth AUC [8]	growth AUC [9]	growth AUC [10]	growth AUC [11]	growth AUC [12]
Nc1nc(N)[nH]c(=O)n1	1.02	1.02	1.03	0.978	0.964	0.982	1.04	0.956	1.05	1.01	0.981	1
COC(=O)C1(O)c2ccccc2-c2ccccc21	0.939	0.966	1.01	0.95	0.911	1.07	1	0.988	1.03	0.993	1	1
CCc1cnc(C2=NC(C)(C(C)C)C(=O)N2)c(C(=O)O)c1 (stereo not drawn)	0.975	0.995	1	0.962	0.981	1.04	0.924	0.961	0.989	1.01	1.02	1.02
CCCCC(CC)COC(=O)c1ccccc1C(=O)OCC(CC)CCCC (stereo not drawn)	0.999	0.983	0.977	1.02	1	0.892	1.07	1.1	0.985	0.965	0.971	0.967
CCOCCN(C(=O)CCl)C(=C(C)C)c1ccccc1	0.999	0.98	0.976	0.982	0.986	0.935	1.01	0.978	0.955	1	1.03	0.993
O=S(=O)(c1ccc(O)cc1)c1ccc(O)cc1	0.974	1.05	1.02	0.972	0.977	0.963	0.953	0.914	0.878	0.974	1	1.04
Clc1ccc(C(c2ccc(Cl)cc2)C(Cl)Cl)cc1	1.01	1.02	0.984	1.01	1.07	0.956	0.994	0.951	1.02	0.918	0.923	0.99
Cc1c(F)c(F)c(COC(=O)[C@@H]2[C@H](/C=C(\Cl)C(F)(F)F)C2(C)C)c(F)c1F (mixture of isomers)	0.956	1	0.993	1.01	1	0.897	0.956	1.04	0.976	0.994	0.986	0.993
CC1(C)[C@H](C(=O)O[C@H](C#N)c2cccc(Oc3ccccc3)c2)[C@@H]1C=C(Br)Br	0.985	0.991	0.979	1.11	0.922	0.926	0.986	1.03	0.972	0.921	0.933	0.914
Nc1ccc(Cl)cc1	1.03	1.02	1	1.05	1.08	0.939	0.955	1.1	1.05	1.02	0.963	1.01
Cc1cccc2sc3nncn3c12	0.98	0.987	0.977	0.939	0.988	1.05	0.957	1.03	0.991	1	0.976	1.02
CCOP(=S)(OCC)SCn1nnc2ccccc2c1=O	1.01	1.01	1.03	1.02	1.09	1.01	1.05	0.926	0.707 (active)	0.946	1.11	0.993
COCc1cnc(C2=NC(C)(C(C)C)C(=O)N2)c(C(=O)O)c1 (stereo not drawn)	0.971	1	0.982	1.09	1.05	0.91	0.934	1.05	1.03	0.987	0.978	0.977
Oc1ccc(Cl)cc1Cc1cc(Cl)ccc1O	0.965	0.793 (active)	0.684 (active)	0.497 (active)	0.845	0.115 (active)	0.47 (active)	0.0459 (active)	0.0176 (active)	0.0937 (active)	0.64 (active)	0.445 (active)
COC(=O)Nc1nc2ccccc2[nH]1	1.05	1.04	1.01	0.854	1.03	1.14	0.862	0.997	1.03	0.981	1	0.971
CCOc1cc(Oc2ccc(C(F)(F)F)cc2Cl)ccc1[N+](=O)[O-]	0.602 (active)	1.01	0.979	0.989	1.09	0.939	0.955	1.08	1.01	0.954	0.884	0.976
CC(C)OC(=O)C(O)(c1ccc(Br)cc1)c1ccc(Br)cc1	0.905	1.01	1.01	0.912	1.01	0.918	0.981	1.05	0.854	0.868	1	0.962
CC(C)(C)C(O)C(Oc1ccc(-c2ccccc2)cc1)n1cncn1 (mixture of isomers)	1	1.01	1.05	0.964	1.07	0.949	0.958	0.952	0.918	0.976	1.02	1.01
Oc1ccccc1-c1ccccc1	1	1.02	1.05	0.984	0.988	1.08	0.923	1.03	0.976	1.04	0.939	1.04
CCOP(=S)(OCC)Oc1cc(C)nc(C(C)C)n1	0.982	1	0.992	1.12	1.03	1.02	1.03	0.999	0.924	1	0.984	1.03
CC(C)C1(C)N=C(c2ncccc2C(=O)O)NC1=O (stereo not drawn)	1.02	0.993	0.974	1.01	1.04	0.946	1.03	0.989	1.04	0.997	0.97	0.931
CN(C)C(CSS(=O)(=O)[O-])CSS(=O)(=O)O.[Na+]	0.987	1.03	1.01	1.5	1.11	0.952	0.984	1.05	0.979	1.03	1.06	0.979
CCS(=O)(=O)CCSP(=O)(OC)OC	0.975	1.01	0.992	0.935	0.969	1.04	1.03	0.97	1.08	0.988	1.06	0.957
CCNP(=S)(OC)O/C(C)=C/C(=O)OC(C)C (stereo not drawn)	0.987	1	0.951	1.13	0.981	0.968	0.994	0.956	0.991	0.963	1.05	0.99
C=CCOC(=O)C(C)(C)OC(=O)c1cc(-n2c(=O)cc(C(F)(F)F)n(C)c2=O)ccc1Cl	1	0.998	1.02	1.05	1.09	0.871	1.01	0.913	0.811	0.962	0.994	0.98

Compound	growth AUC [1]	growth AUC [2]	growth AUC [3]	growth AUC [4]	growth AUC [5]	growth AUC [6]	growth AUC [7]	growth AUC [8]	growth AUC [9]	growth AUC [10]	growth AUC [11]	growth AUC [12]
C[C@@H](Oc1ccc(Oc2ccc(C(F)(F)F)cn2)cc1)C(=O)O	1.03	1	1	1.06	1.06	0.867	1.02	1.03	1.01	1.07	0.99	1.05
CCCCCCCCCCCCCN1CC(C)OC(C)C1 (stereo not drawn)	0.999	1.01	0.966	0.991	0.964	0.937	1.08	0.984	0.984	0.973	0.937	1.01
C=C(C)CN(CC)c1c([N+](=O)[O-])cc(C(F)(F)F)cc1[N+](=O)[O-]	0.985	0.921	0.968	0.921	0.912	1.03	1.14	1.01	1.02	1.01	1.01	0.989
C1CCC(NC2CCCCC2)CC1.O=NO	0.832	0.991	0.95	0.601 (active)	1	1.06	0.985	0.93	0.936	0.753 (active)	1	0.986
Cc1ccc(N(SC(F)(Cl)Cl)S(=O)(=O)N(C)C)cc1	1.02	0.974	0.982	1.03	1	1.07	1	1.02	1.06	1.04	1.01	1.01
Cc1c(COC(=O)[C@@H]2[C@H](/C=C(\Cl)C(F)(F)F)C2(C)C)cccc1-c1ccccc1	1.03	1.02	1.02	0.938	1.07	0.862	0.982	1.03	1.01	0.965	0.924	0.949
COC(C)(C)CCCC(C)C/C=C/C(C)=C/C(=O)OC(C)C (stereo not drawn)	1.01	1.01	1	0.831	1	1.04	1.04	0.999	1	1	1.01	1.01
CO/N=C(/C1=NOCCO1)c1ccccc1Oc1ncnc(Oc2ccccc2Cl)c1F	0.962	0.967	1.03	0.963	0.978	0.992	1	0.974	0.678 (active)	0.892	0.997	1.04
CCOC(=O)CC(SP(=S)(OC)OC)C(=O)OCC (stereo not drawn)	0.984	0.975	1.02	1.07	0.977	0.917	1.13	1.07	0.959	1.01	0.99	0.939
C[N+](C)(C)CCCl.[Cl-]	1.05	1.02	1.03	1.04	1.11	0.944	1.05	1.01	1.06	1.03	0.994	1.03
CCCSP(=O)(OCC)SCCC	1.03	1.02	0.987	1.07	0.995	0.902	0.96	0.986	0.976	1.01	1	0.984
CC(C)OC(=O)Nc1cccc(Cl)c1	1.02	1.01	0.965	1.07	1.06	0.85	0.985	1.13	0.965	1.06	0.906	0.981
CC1(C)C(C=C(Cl)Cl)C1C(=O)OC(C#N)c1cccc(Oc2ccccc2)c1 (mixture of isomers)	1	1.01	0.987	1.02	1.04	0.865	1.02	1.03	0.982	0.984	0.945	0.936
CN1COCN(Cc2cnc(Cl)s2)/C1=N/[N+](=O)[O-]	0.965	0.987	0.97	0.953	0.958	1.04	0.913	0.999	0.991	0.994	0.952	1.02
c1ccc2c(c1)cc1ccc3cccc4ccc2c1c34	1	1.02	1	0.971	0.951	1.04	0.967	0.932	0.994	0.974	1.13	1.06
CC(C)N1C(=O)c2ccccc2NS1(=O)=O	1.05	0.972	0.97	1.1	1.01	0.945	0.932	0.992	0.787	1.02	1	0.978
CC(C)OP(=O)(OC(C)C)SCc1ccccc1	1.03	1.01	0.984	1.09	1.01	0.959	1.01	1.05	0.866	0.988	0.951	1
Cc1cc(Cl)ccc1OCC(=O)O.O.[Na]	1	1.01	1	1.15	1.07	0.864	0.994	1.03	0.95	1.04	1.02	0.986
O=[N+]([O-])c1cc(C(F)(F)F)c(Cl)c([N+](=O)[O-])c1Nc1ncc(C(F)(F)F)cc1Cl	0.953	0.98	0.986	0.995	0.885	0.807	0.578 (active)	1.02	0.905	0.0369 (active)	0.989	0.822
CCCN(CCOc1c(Cl)cc(Cl)cc1Cl)C(=O)n1ccnc1	0.487 (active)	1.01	1.01	0.591 (active)	1	1.11	1.17	0.94	0.871	0.843	0.8	0.984
CCc1ccc(C(=O)NN(C(=O)c2cc(C)cc(C)c2)C(C)(C)C)cc1	0.987	1.01	0.999	0.937	0.882	0.98	1.04	0.926	1.03	0.945	0.945	0.952
C=CCC1=C(C)C(OC(=O)C2C(C=C(C)C)C2(C)C)CC1=O (mixture of isomers)	0.963	0.968	1.01	1.09	1.01	0.818	0.943	1.01	0.771	0.955	0.924	0.953
CC(C)OC(=O)C(C(=O)OC(C)C)=C1SCCS1	1.06	1.01	0.988	1.02	1.02	0.977	0.98	0.995	0.782 (active)	1.01	1.06	1.02
N#Cc1nn(-c2c(Cl)cc(C(F)(F)F)cc2Cl)c(N)c1S(=O)C(F)(F)F (stereo not drawn)	1	1.01	0.981	0.951	0.974	0.811	0.98	0.93	0.714 (active)	0.87	0.914	0.811
